In PubChem BioAssay (EPA / NIEHS):
Active and inactive are the calls of the source. The calls were made as follows: active = hit-call score of the fitted dose curve at least 0.9, where 1 is the maximum; inactive = score below 0.9.

Key:
[1] = read-out: Tissue plasminogen activator (tPA), PLAT (gene 5327); experiment: BSK_BE3C_tPA: BioMAP Diversity Plus: BE3C Assay for Tissue plasminogen activator (tPA) Biomarker Activity (AID 2283041); settings: primary human bronchial epithelial cells; actives raise or lower the signal
Procedure, shortened: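 Primary human bronchial epithelial cells in the BE3C system, exposed to compound for 24 h. tPA was quantified by ELISA; DMSO served as baseline, with gain or loss of signal fitted. Cytotoxicity checked in parallel cultures by SRB total-protein staining.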

[2] = read-out: Interleukin-8 (IL8), CXCL8 (gene 3576); experiment: BSK_CASM3C_IL8: BioMAP Diversity Plus: CASM3C Assay for Interleukin-8 (IL8) Biomarker Activity (AID 2283042); settings: primary human coronary artery smooth muscle cells; actives raise or lower the signal;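 also: IL-8 protein level quantified by ELISA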
[3] = read-out: Human Leukocyte Antigen - DR isotype (HLADR), HLA-DRA (gene 3122); experiment: BSK_CASM3C_HLADR: BioMAP Diversity Plus: CASM3C Assay for Human Leukocyte Antigen - DR isotype (HLADR) Biomarker Activity (AID 2283043); settings: primary human coronary artery smooth muscle cells; actives raise or lower the signal;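 also: cell-surface HLA-DR protein level quantified by ELISA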
[4] = read-out: Macrophage colony-stimulating factor (MCSF), CSF1 (gene 1435); experiment: BSK_CASM3C_MCSF: BioMAP Diversity Plus: CASM3C Assay for Macrophage colony-stimulating factor (MCSF) Biomarker Activity (AID 2283044); settings: primary human coronary artery smooth muscle cells; actives raise or lower the signal;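 also: M-CSF protein amount quantified by ELISA after 24 h exposure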
[5] = read-out: Low-density lipoprotein receptor (LDLR), LDLR (gene 3949); experiment: BSK_CASM3C_LDLR: BioMAP Diversity Plus: CASM3C Assay for Low-density lipoprotein receptor (LDLR) Biomarker Activity (AID 2283045); settings: primary human coronary artery smooth muscle cells; actives raise or lower the signal;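 also: LDLR protein level on the cell surface quantified by ELISA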
[6] = read-out: Monocyte Chemoattractant Protein-1 (MCP1), CCL2 (gene 6347); experiment: BSK_CASM3C_MCP1: BioMAP Diversity Plus: CASM3C Assay for Monocyte Chemoattractant Protein-1 (MCP1) Biomarker Activity (AID 2283046); settings: primary human coronary artery smooth muscle cells; actives raise or lower the signal;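 also: MCP-1 level quantified by ELISA 24 h after dosing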
[7] = BSK_CASM3C_Proliferation: Cell Proliferation Assessment in the BioMAP Diversity Plus: CASM3C Assay (AID 2283047); settings: primary human coronary artery smooth muscle cells;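 also: sulforhodamine B total protein stain as relative cell number at 560 nm; sub-confluent cells exposed 48 h before staining; fitted both ways against DMSO so gain or loss of cell number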
[8] = read-out: Monokine induced gamma interferon (MIG), CXCL9 (gene 4283); experiment: BSK_CASM3C_MIG: BioMAP Diversity Plus: CASM3C Assay for Monokine induced gamma interferon (MIG) Biomarker Activity (AID 2283048); settings: primary human coronary artery smooth muscle cells; actives raise or lower the signal;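 also: MIG protein level measured by ELISA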
[9] = read-out: serum amyloid A (SAA), SAA1 (gene 6288); experiment: BSK_CASM3C_SAA: BioMAP Diversity Plus: CASM3C Assay for serum amyloid A (SAA) Biomarker Activity (AID 2283049); settings: primary human coronary artery smooth muscle cells; actives raise or lower the signal;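 also: SAA protein level quantified by ELISA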
[10] = BSK_CASM3C_SRB: Viability Assessment in the BioMAP Diversity Plus: CASM3C Assay (AID 2283050); settings: primary human coronary artery smooth muscle cells
[11] = read-out: Thrombomodulin, THBD (gene 7056); experiment: BSK_CASM3C_Thrombomodulin: BioMAP Diversity Plus: CASM3C Assay for Thrombomodulin Biomarker Activity (AID 2283051); settings: primary human coronary artery smooth muscle cells; actives raise or lower the signal;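 also: thrombomodulin protein level measured by ELISA 24 h after dosing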
[12] = read-out: Tissue Factor, F3 (gene 2152); experiment: BSK_CASM3C_TissueFactor: BioMAP Diversity Plus: CASM3C Assay for Tissue Factor Biomarker Activity (AID 2283052); settings: primary human coronary artery smooth muscle cells; actives raise or lower the signal;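 also: cell surface tissue factor protein level read by ELISA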
[13] = read-out: Interferon-gamma inducible Protein 10 (IP10), CXCL10 (gene 3627); experiment: BSK_hDFCGF_IP10: BioMAP Diversity Plus: hDFCGF Assay for Interferon-gamma inducible Protein 10 (IP10) Biomarker Activity (AID 2283053); settings: primary human foreskin fibroblasts; actives raise or lower the signal
Procedure, shortened: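 Primary human foreskin fibroblasts exposed to chemicals for 24 h. IP-10 measured by ELISA; changes fitted bidirectionally against DMSO baseline.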

[14] = read-out: Urokinase-type plasminogen activator receptor (uPAR), PLAUR (gene 5329); experiment: BSK_CASM3C_uPAR: BioMAP Diversity Plus: CASM3C Assay for Urokinase-type plasminogen activator receptor (uPAR) Biomarker Activity (AID 2283054); settings: primary human coronary artery smooth muscle cells; actives raise or lower the signal;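 also: cell-surface uPAR protein level quantified by ELISA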
[15] = read-out: Vascular cell adhesion molecule 1 (VCAM1), VCAM1 (gene 7412); experiment: BSK_CASM3C_VCAM1: BioMAP Diversity Plus: CASM3C Assay for Vascular cell adhesion molecule 1 (VCAM1) Biomarker Activity (AID 2283055); settings: primary human coronary artery smooth muscle cells; actives raise or lower the signal;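 also: VCAM-1 protein level quantified by ELISA on the cells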
[16] = read-out: Collagen III, COL3A1 (gene 1281); experiment: BSK_hDFCGF_CollagenIII: BioMAP Diversity Plus: hDFCGF Assay for Collagen III Biomarker Activity (AID 2283056); settings: primary human foreskin fibroblasts; actives raise or lower the signal
Procedure, shortened: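 Human foreskin fibroblast primary cultures sampled 24 h after dosing; Collagen III quantified by ELISA. Signal fitted bidirectionally against DMSO baseline.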

[17] = read-out: Epidermal growth factor receptor (EGFR), EGFR (gene 1956); experiment: BSK_hDFCGF_EGFR: BioMAP Diversity Plus: hDFCGF Assay for Epidermal growth factor receptor (EGFR) Biomarker Activity (AID 2283057); settings: primary human foreskin fibroblasts; actives raise or lower the signal
Procedure, shortened: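 Primary human foreskin fibroblasts (hDFCGF system), sampled 24 h after dosing; EGFR quantified by ELISA. Bidirectional fit relative to DMSO baseline; SRB total-protein staining in parallel cultures for cytotoxicity.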

[18] = read-out: Interleukin-8 (IL8), CXCL8 (gene 3576); experiment: BSK_hDFCGF_IL8: BioMAP Diversity Plus: hDFCGF Assay for Interleukin-8 (IL8) Biomarker Activity (AID 2283058); settings: primary human foreskin fibroblasts; actives raise or lower the signal
Procedure, shortened: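 Primary human foreskin fibroblasts (hDFCGF system) dosed with chemical; IL-8 measured by ELISA 24 hours later. Bidirectional curve fitting relative to DMSO baseline; cytotoxicity tracked in parallel cultures by SRB total protein staining.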

[19] = BSK_hDFCGF_Proliferation: Cell Proliferation Assessment in the BioMAP Diversity Plus: hDFCGF Assay (AID 2283059); settings: primary human foreskin fibroblasts;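 also: curves fitted for both rise and fall of signal versus DMSO baseline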
Procedure, shortened: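 Total protein read at 560 nm after 0.1% SRB staining of TCA-fixed human skin fibroblasts, […]. Activity is fitted in both directions relative to DMSO as baseline.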

[20] = read-out: Macrophage colony-stimulating factor (MCSF), CSF1 (gene 1435); experiment: BSK_hDFCGF_MCSF: BioMAP Diversity Plus: hDFCGF Assay for Macrophage colony-stimulating factor (MCSF) Biomarker Activity (AID 2283060); settings: primary human foreskin fibroblasts; actives raise or lower the signal
Procedure, shortened: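 Human foreskin fibroblast primary cultures; M-CSF measured by ELISA 24 hours after chemical dosing. Bidirectional fitting relative to DMSO, with overt cytotoxicity tracked by parallel SRB total-protein staining (0.1% SRB, 10% TCA fixation, 560 nm).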

Measured: AC50

COCc1nnc(-c2ccc[n+]([O-])c2)n1-c1c(Cl)c(Cl)cc2[nH]c(=O)c(=O)[nH]c12
inactive: all assays above

CCCCCCCC/C=C\CCCCCCCC(=O)OC[C@@H](O)[C@H]1OC[C@H](O)[C@H]1O
inactive: all assays above

C=CN1CCCC1=O
inactive: all assays above

O=C(NO)C1(NS(=O)(=O)c2ccc(Oc3ccc(F)cc3)cc2)CCOCC1
inactive: all assays above

CC(=O)c1ccccc1
inactive: all assays above

O=S(=O)(O)c1ccc(N=Nc2c(O)ccc3cc(S(=O)(=O)O)ccc23)cc1
inactive: all assays above

CCN(CC)C(=S)SSC(=S)N(CC)CC
active: [1] 7.46 µM | [2] 20 µM | [3] 31.2 µM | [4] 24.4 µM | [5] 35.4 µM | [6] 31.6 µM | [7] 12.8 µM | [8] 33.3 µM | [9] 28.8 µM | [10] 31.4 µM | [11] 5.26 µM | [12] 20 µM | [13] 1.67 µM | [14] 31.1 µM | [15] 30.6 µM | [16] 4.78 µM | [18] 2.81 µM | [19] 1.41 µM | [20] 1.76 µM
inactive: [17]

NC(=O)N(O)[C@@H]1COc2cc(OCc3ccccc3)ccc21
active: [15] 10.2 µM
inactive: all other assays above

O=C(Cl)C(F)(F)C(F)(F)C(F)(F)C(=O)Cl
inactive: all assays above

OC(CCl)CCl
inactive: all assays above

OCCNCCO
inactive: all assays above

NC(=O)N1c2ccccc2C=Cc2ccccc21
inactive: all assays above
